Experimental data: PubChem BioAssay AID651899 (Broad Institute, 2012)
Potency and affinity values are given separately. Unmarked numbers belong to inactive results. No rule for the calls is given here.

Experiment: HEK293 cell viability loss – plate reader, cherry-pick, cytotoxicity control, dose response (AID 651899);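 also: cells exposed to compound for 48 hours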
Details: series mostly up to 26 µM; activity change, negative = cytotoxicity: at the top concentration

Going from `CCCC(=O)Nc1cccc(NC(=O)c2ccc(C)c([N+](=O)[O-])c2)c1` to `CCCOC(=O)c1cccc(NC(=O)c2cccnc2)c1`, the “activity change, negative = cytotoxicity” value rises from -12.6% to 2.6%.

Going from `COc1ccc(Cn2ccc(=O)c(Cc3c(Cl)cccc3Cl)c2C)cc1` to `Cc1c2cnn(CC(=O)NCc3ccccn3)c(=O)c2c(C)n1Cc1ccc(Cl)cc1`, the “activity change, negative = cytotoxicity” value rises from 9.69% to 26.4%.

Compared with `O=C(c1ccncc1)N1CC[C@@H]2[C@H](CO)Nc3ccc(Br)cc3[C@@H]21`, `O=C(c1ccc2c(c1)OCO2)N1CC[C@@H]2[C@H](CO)Nc3ccc(-c4ccc(F)cc4)cc3[C@@H]21` is higher in “activity change, negative = cytotoxicity” value: -1.15% for the first, 6.2% for the second.

Compared with `O=C(NC1CCCc2c1cnn2-c1cc(F)cc(F)c1)c1ccc[n+]([O-])c1` (stereo unspecified), `CN1c2ccc(-c3cccc(F)c3)cc2[C@H]2[C@H](CCN2C(=O)C2CCOCC2)[C@H]1CO` is higher in “activity change, negative = cytotoxicity” value: -12.5% for the first, 20.7% for the second.

First: CCc1nn(CCCC(=O)N(C)Cc2ccccc2)c(=O)c2cc3occc3n12
Second: CN(C(=O)CSc1nc2ccccc2c(=O)n1-c1ccccc1Cl)C1CCS(=O)(=O)C1 (stereo unspecified)
The “activity change, negative = cytotoxicity” value of the first is lower: -13.7% for the first, 1.02% for the second.

Going from `CC(=O)c1ccc(N2CCN(C(=O)c3ccc(Br)cc3)CC2)c(F)c1` to `CC(=O)c1ccc(NC(=O)CN2CCN(c3ccccc3)CC2)cc1`, the “activity change, negative = cytotoxicity” value falls from 40% to -22.7%.

Compared with `COC(=O)C1CCN(C(c2ccc(OC)c(OC)c2)c2sc3nc(C)nn3c2O)CC1` (stereo unspecified), `CCOC(=O)C1CCN(C(=O)Nc2ccc3snnc3c2)CC1` is lower in “activity change, negative = cytotoxicity” value: 35.7% for the first, 29.1% for the second.

First: COc1ccc(C(C)NC(=O)Nc2ccc(C(C)=O)cc2)cc1OC (stereo unspecified)
Second: COc1ccc(CCN(C)c2ccc(C(N)=O)cc2[N+](=O)[O-])cc1OC
The “activity change, negative = cytotoxicity” value of the first is higher: -10.9% for the first, -15.1% for the second.

Going from `CSc1ccc(S(=O)(=O)N2CCC(C(=O)Nc3cccnc3)CC2)cc1` to `O=C(N[C@@H]1CC[C@H](CCn2cc(-c3cccnc3)nn2)O[C@@H]1CO)c1ccccc1F`, the “activity change, negative = cytotoxicity” value rises from -0.874% to 7.06%.

Going from `Cn1ncc2cc3c(Nc4ccc(Cl)cc4)cccc3nc21` to `COc1ccc(-c2nc3cnccn3c2Nc2ccc3c(c2)OCO3)cc1`, the “activity change, negative = cytotoxicity” value rises from -13.1% to 1.49%.

First: Cc1nc2nc(SCC(=O)NCc3ccco3)nn2c(C)c1Cc1c(F)cccc1Cl
Second: CCc1c(C)nc2ncnn2c1Nc1ccc(C#N)c(Cl)c1
The “activity change, negative = cytotoxicity” value of the first is higher: 10.3% for the first, -0.614% for the second.

Going from `Cc1cccc(-c2nnc(SCC#N)n2-c2ccccc2)c1` to `CC(Oc1ccc2c(-c3ccccc3)cc(=O)oc2c1)C(=O)NCc1ccccn1` (stereo unspecified), the “activity change, negative = cytotoxicity” value falls from -15.9% to -28.5%.

First: COC(=O)C1=C(C)Nc2sc(C(N)=O)c(N)c2C1c1ccncc1 (stereo unspecified)
Second: CCOC(=O)c1c(N)sc(C(N)=O)c1C
The “activity change, negative = cytotoxicity” value of the first is lower: 10.5% for the first, 28.2% for the second.

First: Cc1nc(-c2cccnc2)sc1C(=O)Nc1cccc(C(F)(F)F)c1
Second: Cc1nn(CCC(=O)O)c2nc(-c3cccnc3)cc(C(F)(F)F)c12
The “activity change, negative = cytotoxicity” value of the first is lower: -8.29% for the first, -7.73% for the second.

Compared with `O=C(Nc1ccc2snnc2c1)N1CCOCC1`, `Cc1ccc(NC(=O)CSc2nc(=O)n(CCCN3CCOCC3)c3c2CCCC3)cc1F` is higher in “activity change, negative = cytotoxicity” value: 8.81% for the first, 23.6% for the second.

Compared with `CC(=O)O[C@]1(C(C)=O)CC[C@H]2[C@@H]3C=C(C)C4=CC(=O)CC[C@]4(C)[C@H]3CC[C@@]21C`, `CC(=O)c1ccc(C(=O)N2CCCC(CCC(=O)N(C)CCc3ccccn3)C2)s1` (stereo unspecified) is higher in “activity change, negative = cytotoxicity” value: -26.5% for the first, 26.2% for the second.

First: COc1cc(C(=O)N2Cc3cc4ccccc4nc3C2C)cc(OC)c1OC (stereo unspecified)
Second: COc1ccc(Cc2c(-c3ccc(OC)c(OC)c3)nc3c(C)cc(Br)cn23)c(C)c1
The “activity change, negative = cytotoxicity” value of the first is higher: 36.1% for the first, 18.9% for the second.

For `CC(=O)c1ccc(N2CCN(c3ncccn3)CC2)c([N+](=O)[O-])c1`, the “activity change, negative = cytotoxicity” value was 16.1%.

With `CN1c2ccc(-c3cccc(F)c3)cc2[C@H]2[C@H](CCN2C(=O)c2ccc3c(c2)OCO3)[C@H]1CO` the “activity change, negative = cytotoxicity” value was 1.38% [at 23.5 µM].
